What follows are molecules tested against Pyruvate kinase PKLR (Homo sapiens) (UniProt P30613) (assay: Secondary Concentration-Response Assay for Activators of Human Liver Pyruvate Kinase: for Probe SAR). Settings: purified hPK-L, ATP production, Kinase-Glo luminescence; series mostly up to 58.3 µM; activity change, positive = activation: at the top concentration; active = well fitted curve in the direction sought with a large enough effect; inconclusive = small, poorly fitted or top-dose-only effect, or effect the other way, or another doubt; inactive = no such curve, though single readings can be large or run the other way.
Chain of Pyruvate kinase PKLR (Homo sapiens) (P30613 whole entry, looked up): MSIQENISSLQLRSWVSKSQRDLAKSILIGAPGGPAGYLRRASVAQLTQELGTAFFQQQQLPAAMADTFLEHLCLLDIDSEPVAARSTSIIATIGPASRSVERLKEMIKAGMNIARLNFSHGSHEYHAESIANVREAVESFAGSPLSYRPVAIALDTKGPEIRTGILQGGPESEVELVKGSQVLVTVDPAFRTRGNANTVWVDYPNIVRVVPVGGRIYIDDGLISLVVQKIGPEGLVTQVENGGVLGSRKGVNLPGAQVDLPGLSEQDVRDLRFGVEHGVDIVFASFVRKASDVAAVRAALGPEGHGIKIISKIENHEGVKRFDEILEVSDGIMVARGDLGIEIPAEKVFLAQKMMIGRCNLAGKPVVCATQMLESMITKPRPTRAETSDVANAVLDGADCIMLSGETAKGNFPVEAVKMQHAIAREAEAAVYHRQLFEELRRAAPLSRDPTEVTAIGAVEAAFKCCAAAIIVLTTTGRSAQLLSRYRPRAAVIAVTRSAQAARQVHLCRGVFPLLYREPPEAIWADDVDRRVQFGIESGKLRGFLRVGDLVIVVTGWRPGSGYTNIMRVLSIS
Procedure, shortened: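 Purified human liver pyruvate kinase (0.1 nM) incubated 1 h at room temperature with compound, 0.5 mM PEP and 0.1 mM ADP in imidazole buffer pH 7.2; ATP formed read by Kinase-Glo luminescence, normalized to uninhibited wells.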
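Note: 0% = uninhibited enzyme wells on each plate.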

Activity change, positive = activation, inactive:
Cc1ccc(NS(=O)(=O)c2ccc(F)cc2)cc1C -2.34%, CN(C)c1cccc(S(=O)(=O)N2CCCN(S(=O)(=O)c3ccc4c(c3)OCCO4)CC2)c1 20%, O=C1CCc2cc(S(=O)(=O)Nc3ccc4ncccc4c3)ccc2N1 11.9%, O=C1c2ccccc2C(=O)N1c1cccnc1 -2.26%, O=C1CCc2cc(S(=O)(=O)Nc3ccc4c(c3)OCCO4)ccc2N1 8.86%, Cc1ccc(-c2nc3cnccn3c2Nc2ccc(C(C)C)cc2)o1 -0.25%, COc1cccc(NS(=O)(=O)c2ccc3c(c2)CCC(=O)N3)c1 8.7%, Cc1ccc(NS(=O)(=O)c2cccc(Cl)c2)cc1C 5.58%, Cc1ccc(NS(=O)(=O)c2cc3c(cc2Br)NC(=O)CO3)cc1C 14.1%, Nc1cc(S(=O)(=O)N2CCN(S(=O)(=O)c3ccc4c(c3)OCCO4)CC2)ccn1 21.6%, Cc1ccc(Cl)cc1NS(=O)(=O)c1cc2c(cc1Cl)CCC(=O)N2 9.87%, Cc1c(Cl)cccc1NS(=O)(=O)c1cc2c(cc1F)NC(=O)CC2 0.535%, Cc1ccc(OC2=NS(=O)(=O)c3ccccc32)cc1 3.19%, O=C1CCc2cc(S(=O)(=O)Nc3cccc(Cl)c3)ccc2N1 3.94%, Nc1cccc(S(=O)(=O)N2CCCN(S(=O)(=O)c3ccc4c(c3)OCCO4)CC2)c1 11.9%, O=C1CCc2cc(S(=O)(=O)Nc3ccc(Cl)c(Cl)c3)ccc2N1 4.66%, Cc1ccc(NS(=O)(=O)c2ccc3c(c2)NC(=O)CO3)cc1C 15.7%, Cc1ccc(NS(=O)(=O)c2cc3c(cc2C)NC(=O)CO3)cc1C 14%
